This passage reports outcome and AC50 results from PubChem BioAssay (EPA / NIEHS).

The structures appear in SMILES notation. Inconclusive results are not listed. The source made the active and inactive calls. Rule for the calls, unless noted: active = hit-call score of the fitted dose curve at least 0.9, where 1 is the maximum; inactive = score below 0.9.

The target in assay [1] is Paired box protein Pax-6 (Homo sapiens) (UniProt P26367). The experiment in a line: ATG_Pax6_CIS: Attagene CIS-FACTORIAL HepG2 Assay for human Paired Box 6 (PAX6) (AID 2282956). Particulars: HepG2 CIS-FACTORIAL PAX6 reporter transcription, RNA readout; actives raise or lower the signal. In short, it runs like this:
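Multiplexed cis-reporter HepG2 system; 24 h treatment; reporter mRNA read by RT-PCR/CE fluorescence; bidirectional fit vs DMSO.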

Assay [2] is described as follows: ATG_PXRE_CIS: Attagene CIS-FACTORIAL HepG2 Assay for human Pregnane X Receptor Element (PXRE) (AID 2282957). Particulars: HepG2 Attagene CIS-FACTORIAL PXRE reporter, mRNA; actives raise or lower the signal. Summed up: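 Transfect HepG2 with MRTUs (cis promoter elements); dose chemical, incubate 24 h; isolate RNA, RT with oligo(dT), PCR, 6-FAM label, HpaI cut, CE. Gain/loss fit vs DMSO.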

Assay [3] is described as follows: ATG_Sox_CIS: Attagene CIS-FACTORIAL HepG2 Assay for human SRY-box transcription factor (SOX) (AID 2282960). Particulars: HepG2 Attagene cis-factorial SOX reporter, mRNA; actives raise or lower the signal. Summed up: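 Transient MRTU transfection of HepG2; 24 h compound incubation; TriZol RNA, oligo(dT) RT, PCR, 6-FAM primer extension, HpaI cut, CE. Bidirectional fit, DMSO = baseline.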

For assay [4], the target named is Transcription factor Sp1 (Homo sapiens) (UniProt P08047). The experiment in a line: ATG_Sp1_CIS: Attagene CIS-FACTORIAL HepG2 Assay for human Specificity Protein 1 (Sp1) (AID 2282961). Particulars: HepG2 Sp1 cis-reporter transcription, actives raise or lower the signal. Summed up:
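Endogenous Sp1 activity was gauged in human liver HepG2 cells bearing transfected reporter units under a cis-regulating promoter. After 24 h dosing, reporter mRNA was quantified by RT-PCR with capillary electrophoresis, and activity fitted bidirectionally versus DMSO.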

Assay [5] in a line: ATG_SREBP_CIS: Attagene CIS-FACTORIAL HepG2 Assay for human Sterol Regulatory Element Binding (SREBP) (AID 2282962). Particulars: HepG2 Attagene cis-factorial SREBP reporter, mRNA; actives raise or lower the signal. Summed up:
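mRNA induction of transfected cis-promoter reporters in HepG2 cells, 24 h post-dose. Detection: RT-PCR with 6-FAM-labelled products, HpaI digest, capillary electrophoresis. DMSO served as negative control and baseline.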

Assay [6] deals with Signal transducer and activator of transcription 3 (Homo sapiens) (UniProt P40763). The experiment in a line: ATG_STAT3_CIS: Attagene CIS-FACTORIAL HepG2 Assay for human Signal Transducer and Activator of Transcription 3 (STAT3) (AID 2282963). Particulars: HepG2, Attagene cis-factorial STAT3 reporter transcription; actives raise or lower the signal. In short, it runs like this: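 HepG2 cells transiently transfected with cis-element-driven multiple reporter transcription units; after 24 h chemical exposure, reporter mRNA measured by RT-PCR, 6-FAM primer-extension labelling, HpaI digestion and capillary electrophoresis. Bidirectional fitting versus DMSO baseline.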

The nature of assay [7]: ATG_TCF_b_cat_CIS: Attagene CIS-FACTORIAL HepG2 Assay for human T-Cell-Factor with beta-catenin (TCF/b-cat) (AID 2282965). Particulars: HepG2 TCF/beta-catenin cis-reporter transcription, actives raise or lower the signal. In short, it runs like this: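 Using capillary electrophoresis as the read-out, labelled reporter cDNA fragments from transiently transfected HepG2 were sized and quantified. Exposure lasted 24 hours; activity in either direction was referenced to DMSO.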

Assay [8] can be described thus: ATG_TAL_CIS: Attagene CIS-FACTORIAL HepG2 Assay for human TAL Basal Promoter (AID 2282966).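 Note: background control endpoint measuring basal TAL promoter reporter mRNA not a specific factor.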 Particulars: HepG2 Attagene cis-factorial TAL promoter reporter; actives raise or lower the signal. In short, it runs like this:
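Fluorescence of labelled reporter cDNA fragments, resolved by capillary electrophoresis, gave the readout. Human HepG2 liver cells carried transiently transfected cis-element reporter units and were treated for 24 hours; activity was fitted bidirectionally against DMSO.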

Assay [9] can be described thus: ATG_TGFb_CIS: Attagene CIS-FACTORIAL HepG2 Assay for human Transforming Growth Factor (TGF) (AID 2282967). Particulars: HepG2 Attagene CIS TGFb reporter, mRNA transcription; actives raise or lower the signal. In short, it runs like this: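 Endogenous TGFB1-linked transcription factor activity read as reporter mRNA via RT-PCR and capillary electrophoresis, 24 h after dosing transiently transfected HepG2 cells. Gain or loss of signal fitted relative to DMSO.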

In assay [10] the target is Nuclear receptor subfamily 1 group I member 3 (Homo sapiens) (UniProt Q14994). The experiment in a line: ATG_CAR_TRANS: Attagene TRANS-FACTORIAL HepG2 Assay for human Constitutive Androstane Receptor (CAR) (AID 2282969; active = hit-call score of the fitted dose curve at least 0.9, where 1 is the maximum;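 note: activators raise reporter mRNA above DMSO so AC50 marks induction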). Particulars: HepG2 Attagene TRANS-FACTORIAL CAR reporter. In short, it runs like this:
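HepG2 cells transiently transfected with multiplexed GAL4-UAS reporter units expressing chimeric NR-Gal4 proteins; compound exposure 24 h. Reporter mRNA measured by RT-PCR, 6-FAM labelling, HpaI digestion and capillary electrophoresis; gain-of-signal fitted against DMSO baseline.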

The target of assay [11] is Estrogen receptor (Homo sapiens) (UniProt P03372). The experiment in a line: ATG_ERa_TRANS: Attagene TRANS-FACTORIAL HepG2 Assay for human Estrogen Receptor alpha (ERa) (AID 2282970; active = hit-call score of the fitted dose curve at least 0.9, where 1 is the maximum). Particulars: HepG2 Attagene TRANS ERa GAL4 reporter, mRNA. In short, it runs like this:
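Human liver HepG2, transient transfection of multiple GAL4-UAS reporter units; TRANS format (exogenous NR-Gal4 chimera). 24 h dosing. Readout: reporter mRNA, RT-PCR, 6-FAM primer extension, HpaI digest, capillary electrophoresis. Positive direction vs DMSO.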

In assay [12] the target is X-box-binding protein 1 (Homo sapiens) (UniProt P17861). The experiment in a line: ATG_Xbp1_CIS: Attagene CIS-FACTORIAL HepG2 Assay for human X-box Binding Protein 1 (XBP1) (AID 2282972). Particulars: HepG2 XBP1 cis-element reporter, Attagene multiplex; actives raise or lower the signal. In short, it runs like this: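 Fluorescence-labelled cDNA fragments from reporter transcripts, separated by capillary electrophoresis, give the signal. Source: HepG2 cells transfected with promoter-driven reporter units, harvested 24 h post-dose. DMSO served as reference for bidirectional curve fitting.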

Assay [13] is described as follows: ATG_M_19_TRANS: Attagene TRANS-FACTORIAL HepG2 Assay for M19 Transcription Factor (Internal Marker) (AID 2282974; active = hit-call score of the fitted dose curve at least 0.9, where 1 is the maximum). Particulars: HepG2 Attagene TRANS-FACTORIAL M19 internal marker reporter. Summed up: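 Cells: human HepG2, transiently transfected with multiplexed reporter transcription units. Exposure: 24 h. Detection: RT-PCR of reporter mRNA with capillary electrophoresis. Analysis: gain-of-signal vs DMSO.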

Assay [14] can be described thus: ATG_GAL4_TRANS: Attagene TRANS-FACTORIAL HepG2 Assay for GAL4 (Internal Marker) (AID 2282976; active = hit-call score of the fitted dose curve at least 0.9, where 1 is the maximum). Particulars: HepG2 Attagene TRANS GAL4 internal marker reporter. Summed up:
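First, HepG2 cells were transfected with reporter units under GAL4-UAS control. Next, they were treated with chemical for 24 h. Finally, RNA was reverse-transcribed, PCR-amplified, FAM-labelled and resolved by capillary electrophoresis, with induction scored against DMSO.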

The nature of assay [15]: ATG_RORE_CIS: Attagene CIS-FACTORIAL HepG2 Assay for human RAR-related Orphan Receptor Element (RORE) (AID 2282959). Particulars: HepG2 Attagene cis-factorial RORE reporter, mRNA; actives raise or lower the signal. Summed up: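 Cells were HepG2 carrying transfected cis-regulated reporter constructs, dosed for 24 hours. Total RNA was reverse-transcribed and reporter cDNA amplified, fluorescently labeled and sized by capillary electrophoresis. Activity was fitted bidirectionally relative to DMSO.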

Assay [16] in a line: ATG_TA_CIS: Attagene CIS-FACTORIAL HepG2 Assay for human TA Basal Promoter (AID 2282964). Particulars: HepG2 Attagene CIS-factorial TA basal promoter reporter; actives raise or lower the signal. Summed up: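 Background-control readout: TA basal promoter reporter mRNA, fitted in both directions relative to DMSO. Measured by RT-PCR and capillary electrophoresis 24 hours after treating HepG2 human liver cells transiently carrying multiplexed cis-regulated reporter constructs.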

Assay [17] is described as follows: ATG_VDRE_CIS: Attagene CIS-FACTORIAL HepG2 Assay for human Vitamin D Receptor Element (VDRE) (AID 2282968). Particulars: HepG2 VDRE cis-reporter transcription, actives raise or lower the signal. Summed up: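 HepG2 cells transiently transfected with cis-element reporter units, dosed 24 h; reporter mRNA measured by RT-PCR, 6-FAM labeling, HpaI digestion and capillary electrophoresis. Activity fitted bidirectionally against DMSO baseline.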

Assay [18] has as its target Estrogen-related receptor gamma (Homo sapiens) (UniProt P62508). The experiment in a line: ATG_ERRg_TRANS: Attagene TRANS-FACTORIAL HepG2 Assay for human Estrogen-Related Receptor gamma (ERRg) (AID 2282977; active = hit-call score of the fitted dose curve at least 0.9, where 1 is the maximum;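 note: hits increase reporter signal over DMSO so potencies reflect activators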). Particulars: HepG2 Attagene TRANS reporter, ERRg transactivation. Summed up:
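Transient HepG2 transfectants, 24 h compound exposure, GAL4-UAS reporter mRNA by RT-PCR/6-FAM labelling/capillary electrophoresis; positive direction vs DMSO.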

Assay [19] can be described thus: ATG_PPRE_CIS: Attagene CIS-FACTORIAL HepG2 Assay for human Peroxisome Proliferator-activated Response Element (PPRE) (AID 2282958). Particulars: HepG2 PPRE cis-element reporter, Attagene transcription factor profiling; actives raise or lower the signal. In short, it runs like this:
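Cells are first transfected transiently with the multiplexed reporter library, then dosed for 24 h. Total RNA is reverse-transcribed, amplified, fluorescently end-labeled and HpaI-cut before capillary electrophoresis; activity is fitted bidirectionally against DMSO controls.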

Assay [20] has as its target Steroid hormone receptor ERR1 (Homo sapiens) (UniProt P11474). The experiment in a line: ATG_ERRa_TRANS: Attagene TRANS-FACTORIAL HepG2 Assay for human Estrogen-Related Receptor alpha (ERRa) (AID 2282971; active = hit-call score of the fitted dose curve at least 0.9, where 1 is the maximum). Particulars: HepG2 Attagene TRANS reporter, ERRa transactivation. Summed up:
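Reporter transcript induction was quantified by RT-PCR and capillary electrophoresis of FAM-labelled, HpaI-cut products after 24 h treatment of HepG2 cells carrying transiently transfected GAL4-UAS reporter units and an exogenous ERRa-Gal4 fusion; activity scored as increase over DMSO.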

Chain of X-box-binding protein 1 (Homo sapiens) (P17861 whole entry, looked up, the tested form may be a part): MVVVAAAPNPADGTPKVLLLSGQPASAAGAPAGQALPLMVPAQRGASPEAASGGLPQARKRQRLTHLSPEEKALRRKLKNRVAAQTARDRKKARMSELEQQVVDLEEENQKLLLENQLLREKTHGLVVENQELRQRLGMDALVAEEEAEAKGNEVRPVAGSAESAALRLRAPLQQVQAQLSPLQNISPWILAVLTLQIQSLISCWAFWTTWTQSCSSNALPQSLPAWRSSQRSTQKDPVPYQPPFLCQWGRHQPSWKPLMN
Chain of Signal transducer and activator of transcription 3 (Homo sapiens) (P40763 whole entry, looked up): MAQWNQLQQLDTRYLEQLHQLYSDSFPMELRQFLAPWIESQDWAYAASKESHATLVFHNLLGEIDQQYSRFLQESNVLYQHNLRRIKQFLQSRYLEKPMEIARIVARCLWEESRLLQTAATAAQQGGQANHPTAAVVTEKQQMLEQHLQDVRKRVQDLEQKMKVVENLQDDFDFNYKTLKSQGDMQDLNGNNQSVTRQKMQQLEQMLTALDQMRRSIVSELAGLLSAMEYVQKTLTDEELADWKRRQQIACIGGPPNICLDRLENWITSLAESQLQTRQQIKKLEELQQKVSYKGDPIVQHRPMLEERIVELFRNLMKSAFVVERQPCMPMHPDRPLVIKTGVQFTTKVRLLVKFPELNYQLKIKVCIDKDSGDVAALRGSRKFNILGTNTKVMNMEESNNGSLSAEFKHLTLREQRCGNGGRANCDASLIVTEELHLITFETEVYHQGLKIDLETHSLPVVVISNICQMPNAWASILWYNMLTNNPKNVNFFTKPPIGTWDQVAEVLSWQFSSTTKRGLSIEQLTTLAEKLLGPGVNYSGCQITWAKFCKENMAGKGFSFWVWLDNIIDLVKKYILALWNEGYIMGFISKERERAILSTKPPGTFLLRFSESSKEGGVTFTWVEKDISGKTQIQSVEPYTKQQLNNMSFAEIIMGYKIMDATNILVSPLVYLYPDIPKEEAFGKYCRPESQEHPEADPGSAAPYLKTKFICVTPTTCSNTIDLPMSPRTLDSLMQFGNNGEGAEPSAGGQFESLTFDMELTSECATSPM
Chain of Estrogen receptor (Homo sapiens) (P03372 whole entry, looked up, the tested form may be a part): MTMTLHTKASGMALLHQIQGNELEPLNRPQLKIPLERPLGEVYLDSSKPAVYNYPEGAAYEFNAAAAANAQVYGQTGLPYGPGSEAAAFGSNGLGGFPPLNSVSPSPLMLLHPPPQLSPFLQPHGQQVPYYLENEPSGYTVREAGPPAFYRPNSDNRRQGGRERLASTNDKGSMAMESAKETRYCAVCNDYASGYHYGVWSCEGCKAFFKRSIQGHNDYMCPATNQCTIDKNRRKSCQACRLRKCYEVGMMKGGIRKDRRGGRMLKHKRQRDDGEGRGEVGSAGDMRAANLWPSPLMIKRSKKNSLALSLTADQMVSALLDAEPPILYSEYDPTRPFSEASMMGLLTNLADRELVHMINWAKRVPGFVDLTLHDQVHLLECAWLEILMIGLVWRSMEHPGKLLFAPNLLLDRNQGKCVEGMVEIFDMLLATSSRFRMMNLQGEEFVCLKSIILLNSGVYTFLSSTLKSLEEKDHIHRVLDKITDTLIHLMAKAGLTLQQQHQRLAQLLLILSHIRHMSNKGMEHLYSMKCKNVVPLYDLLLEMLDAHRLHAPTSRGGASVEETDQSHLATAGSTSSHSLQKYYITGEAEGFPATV
Chain of Transcription factor Sp1 (Homo sapiens) (P08047 whole entry, looked up): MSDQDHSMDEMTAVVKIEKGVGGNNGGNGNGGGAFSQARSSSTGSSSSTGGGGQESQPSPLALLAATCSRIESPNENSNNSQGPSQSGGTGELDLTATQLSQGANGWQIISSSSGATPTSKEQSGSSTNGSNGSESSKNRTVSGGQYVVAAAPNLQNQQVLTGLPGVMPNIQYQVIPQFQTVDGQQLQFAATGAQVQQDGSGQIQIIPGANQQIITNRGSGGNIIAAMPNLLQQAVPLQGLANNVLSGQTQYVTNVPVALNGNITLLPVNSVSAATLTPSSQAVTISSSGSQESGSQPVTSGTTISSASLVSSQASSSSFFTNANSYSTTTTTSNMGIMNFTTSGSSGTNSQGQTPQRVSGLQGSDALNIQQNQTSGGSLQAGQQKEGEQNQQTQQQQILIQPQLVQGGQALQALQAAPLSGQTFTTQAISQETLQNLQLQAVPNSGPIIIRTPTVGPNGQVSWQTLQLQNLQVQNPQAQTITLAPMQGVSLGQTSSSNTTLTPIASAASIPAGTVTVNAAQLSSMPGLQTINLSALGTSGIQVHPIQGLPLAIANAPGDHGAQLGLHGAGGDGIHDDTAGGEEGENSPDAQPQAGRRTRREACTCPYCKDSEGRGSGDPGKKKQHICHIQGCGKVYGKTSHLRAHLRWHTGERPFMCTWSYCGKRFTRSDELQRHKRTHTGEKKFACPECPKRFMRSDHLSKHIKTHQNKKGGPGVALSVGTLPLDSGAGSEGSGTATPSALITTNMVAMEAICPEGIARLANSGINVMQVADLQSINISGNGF
Chain of Nuclear receptor subfamily 1 group I member 3 (Homo sapiens) (Q14994 whole entry, looked up, the tested form may be a part): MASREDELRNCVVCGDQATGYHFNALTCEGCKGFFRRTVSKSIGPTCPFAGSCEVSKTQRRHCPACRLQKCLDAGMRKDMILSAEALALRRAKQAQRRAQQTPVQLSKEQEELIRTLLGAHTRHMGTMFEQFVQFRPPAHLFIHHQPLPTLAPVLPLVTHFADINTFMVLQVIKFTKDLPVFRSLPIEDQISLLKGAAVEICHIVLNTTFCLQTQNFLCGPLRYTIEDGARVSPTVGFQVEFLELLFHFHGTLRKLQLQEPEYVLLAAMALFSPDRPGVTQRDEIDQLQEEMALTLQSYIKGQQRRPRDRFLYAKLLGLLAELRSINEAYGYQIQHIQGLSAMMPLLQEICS
Chain of Paired box protein Pax-6 (Homo sapiens) (P26367 whole entry, looked up): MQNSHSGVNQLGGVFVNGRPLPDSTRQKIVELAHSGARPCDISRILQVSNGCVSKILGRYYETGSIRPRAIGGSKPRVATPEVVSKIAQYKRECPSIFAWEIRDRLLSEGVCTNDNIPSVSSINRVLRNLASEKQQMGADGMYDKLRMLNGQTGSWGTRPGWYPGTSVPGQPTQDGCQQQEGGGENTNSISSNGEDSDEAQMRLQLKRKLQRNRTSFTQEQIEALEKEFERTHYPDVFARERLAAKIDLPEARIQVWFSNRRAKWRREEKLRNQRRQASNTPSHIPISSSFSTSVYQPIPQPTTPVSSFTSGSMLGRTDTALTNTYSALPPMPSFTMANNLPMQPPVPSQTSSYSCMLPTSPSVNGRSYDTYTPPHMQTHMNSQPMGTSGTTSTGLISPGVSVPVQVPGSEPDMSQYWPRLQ
Chain of Steroid hormone receptor ERR1 (Homo sapiens) (P11474 whole entry, looked up, the tested form may be a part): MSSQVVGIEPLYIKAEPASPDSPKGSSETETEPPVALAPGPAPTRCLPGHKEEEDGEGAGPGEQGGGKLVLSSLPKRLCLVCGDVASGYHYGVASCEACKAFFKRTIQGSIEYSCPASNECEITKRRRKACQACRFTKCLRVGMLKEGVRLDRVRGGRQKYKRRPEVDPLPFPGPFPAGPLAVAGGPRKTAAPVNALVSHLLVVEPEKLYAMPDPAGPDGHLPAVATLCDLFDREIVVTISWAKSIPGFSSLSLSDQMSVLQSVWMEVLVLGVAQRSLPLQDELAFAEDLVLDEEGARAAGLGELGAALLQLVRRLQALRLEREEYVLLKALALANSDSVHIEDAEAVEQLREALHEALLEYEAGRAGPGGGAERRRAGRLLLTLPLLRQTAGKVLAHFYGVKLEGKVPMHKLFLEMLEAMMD
Chain of Estrogen-related receptor gamma (Homo sapiens) (P62508 whole entry, looked up, the tested form may be a part): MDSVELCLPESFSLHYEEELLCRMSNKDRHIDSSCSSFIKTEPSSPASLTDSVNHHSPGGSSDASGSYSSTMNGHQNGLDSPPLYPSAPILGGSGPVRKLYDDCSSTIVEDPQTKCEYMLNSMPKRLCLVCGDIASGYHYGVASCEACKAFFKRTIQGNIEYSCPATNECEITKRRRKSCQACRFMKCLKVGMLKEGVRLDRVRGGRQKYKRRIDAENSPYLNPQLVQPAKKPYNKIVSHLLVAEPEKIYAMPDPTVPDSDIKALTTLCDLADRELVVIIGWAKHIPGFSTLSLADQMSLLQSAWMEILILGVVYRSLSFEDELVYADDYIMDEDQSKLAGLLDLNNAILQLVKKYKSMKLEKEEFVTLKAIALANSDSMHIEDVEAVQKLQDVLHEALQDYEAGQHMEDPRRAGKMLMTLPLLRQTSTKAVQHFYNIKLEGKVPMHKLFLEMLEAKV

For `CC1=CC[C@H](C(C)C)C=C1`, the result in assay [1], in assay [3], in [4], in assay [5], in assay [6] and in assay [7] was inactive. Besides, the result in assay [8], in [9], in [10], in assay [11], in [12] and in assay [13] was inactive. Besides, in assay [14], the result was inactive. Besides, the AC50 in assay [2] was 1.98 µM (active).

Consider `O=Cc1ccc(CO)o1`, for which the result in [1], in assay [2], in assay [15], in assay [3], in assay [4] and in assay [5] was inactive. Further, the compound was classed as inactive in assay [6], in [16], in [7], in assay [9], in assay [17] and in [12]. Moreover, the result in assay [14] and in assay [18] was inactive.

`O=C(/C=C/C=C/c1ccc2c(c1)OCO2)N1CCCCC1`: the AC50 in assay [2] was 2.37 µM (active); in assay [16] it was 66.9 µM (active); in assay [8], 100 µM (active); in assay [17], 2.53 µM (active). The result in [19], in assay [15], in assay [4], in [5], in [6] and in assay [7] was inactive. The compound was called inactive in assay [9], in assay [11], in assay [20], in [12], in assay [13] and in assay [14].

In the case of `N#[N+]c1ccc2c(S(=O)(=O)[O-])cccc2c1O`, the compound was called inactive in assay [2], in assay [15], in assay [3], in assay [4], in assay [5] and in [6]. Further, the outcome in [8], in assay [17], in [10], in assay [11], in [20] and in [12] was inactive. For the same compound, the outcome in [13], in assay [14] and in assay [18] was inactive.
